Drawing on PubChem BioAssay (NCATS), this text covers Potency and activity change, negative = cytotoxicity for ten compounds.

Results filed as inconclusive are left out. Where a call stands in place of a potency, no number is given. Values without a mark were called inactive. Calls of active or inactive are those of the source. The call rests on the fitted dose curve; in most records, active means well fitted cell-killing curve with a large enough effect; inconclusive means small, poorly fitted or top-dose-only effect, or effect the other way; inactive means flat fitted curve, though single readings scatter. *1 amine or outer side, *2 acyl side, *3 side chain or, on linkers, in order; H or OH if unused. Where a SMILES comes first, the peptide text is derived from it. [ ]: non-standard residue; d: D form. X4 = CC(C)=CCc1cc(C(O)C(N[*:1])C(=O)[*:2])ccc1O

This test relates to C33A. As to the kind of experiment: Primary qHTS to identify gynecologic anti-cancer compounds using libraries of approved drugs and bioactive compounds (AID 1345084). Further: nearly all actives have a fitted effect of over 55% in size. The conditions noted are these: Gynecologic cancer cell panel viability, ATPlite luminescence, 48 h; series mostly up to 57.5 µM. The method in brief:
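Cell viability after 48 h drug treatment, ATPlite luminescence readout; five doses.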
`CN(C)CC1CCOC1(c1ccccc1)c1ccccc1` (stereo not given): the Potency entry was “inactive”. Still for that read-out and setting: with `O=C(OC1C=C(CO)C2C(OC3OC(CO)C(O)C(O)C3O)OC=CC12)c1ccc(O)cc1` (stereo not given) the entry was “inactive”. On to `CC1(C)CC[C@]2(C(=O)OC3OC(CO)C(O)C(O)C3O)CC[C@]3(C)C(=CCC4[C@@]5(C)CC[C@H](OC6OC(C(=O)O)C(O)C(OC7OC(CO)C(O)C(O)C7O)C6O)C(C)(C)C5CC[C@]43C)C2C1` (stereo not given in full), for which the activity change, negative = cytotoxicity is 0.815% [at 11.6 µM]. Still for that read-out and setting: with `CC(C)=CCc1cc(C(O)C2NC(=O)CNC(=O)C(Cc3c[nH]c4ccccc34)NC(=O)C3CCCN3C(=O)CNC(=O)C(C(C)C)NC(=O)CNC2=O)ccc1O` (stereo not given) (cyclo(G[X4]GVGPW); configuration not given here) the figure was 7.59% [at 11.6 µM]. Turning to `COc1ccc(CCO[C@@H]2CCCC[C@H]2N2CC[C@@H](O)C2)cc1OC`, the Potency result is “inactive”.

`COC(=O)C1=CO[C@@H](O[C@@H]2O[C@H](CO)[C@@H](O)[C@H](O)[C@H]2O)[C@@H]2C(COC(C)=O)=C[C@H](O)[C@H]12`: the Potency entry is “inactive”.

On to `CC12CCC(OC3OC(CO)C(O)C(OC4OC(CO)C(O)C(O)C4O)C3O)CC1=CCC1C2CCC2(C)/C(=C3/COC(=O)C3)CCC12O` (stereo not given), for which the Potency result is “inactive”. As for `C/C1=C\[C@H]2OC(=O)[C@@H](C)[C@@H]2CC/C(C(=O)O)=C/CC1`, the Potency result is “inactive”. As to `CC12CCC(OC3OC(CO)C(O)C(OC4OC(CO)C(O)C(O)C4O)C3O)CC1CCC1C2CCC2(C)/C(=C3/COC(=O)C3)CCC12O` (stereo not given), the Potency entry is “inactive”. As for `CC1(C)CCC[C@@]2(C)C1[C@H](OC(=O)/C=C/C=C/C(=O)O)C=C1COC(=O)[C@@]12O` (stereo not given in full), the Potency result was “inactive”.
